Where “and” joins values, the source holds several entries; their conditions need not be identical. Equal entries are not always repeated. This is part of a sample that, as a whole, favours compounds with a hit. Of some 79,000 tested, about 15% had one in any assay. A number with no mark means an inactive call. Calls of active or inactive are those of the source. Cut-off read from the data, not from the text of the source: active = growth inhibition above about 70%; inactive = the rest.

Our source for the growth inhibition values is PubChem BioAssay (NCI).

Test [1] in a line: NCI Yeast Anticancer Drug Screen. Data for the rad50 strain (AID 155).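 Note: 0% = growth of vehicle-only cultures of the same strain.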 The note with it: S. cerevisiae rad50 strain growth inhibition, hits give high values; at 50.0 µM unless noted. Summed up: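 Compounds were tested on a yeast strain with an engineered DNA damage repair alteration; the reported value is growth inhibition normalised to vehicle treatment.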
The nature of test [2]: NCI Yeast Anticancer Drug Screen. Data for the mec2-1 strain (AID 157). The note with it: S. cerevisiae mec2-1 strain, hits give high values; at 50.0 µM unless noted. Summed up: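 Readout is yeast growth inhibition, normalised to vehicle-treated controls, in the mec2-1 strain exposed to compound.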
Test [3] is described as follows: NCI Yeast Anticancer Drug Screen. Data for the sgs1 mgt1 strain (AID 161).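 Note: 0% = growth of cultures given vehicle only.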 The note with it: S. cerevisiae sgs1 mgt1 strain, hits give high values; at 50.0 µM unless noted. Summed up:
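Compounds are added to genetically altered yeast, and growth is compared with cultures given vehicle alone to give percent inhibition.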

Test [4] in a line: NCI Yeast Anticancer Drug Screen. Data for the cln2 rad14 strain (AID 165).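 Note: 0% = growth equal to vehicle treated cultures.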 The note with it: S. cerevisiae cln2 rad14 strain, hits give high values; at 50.0 µM unless noted. A digest of the protocol:
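Relative to vehicle controls, growth inhibition of compound-treated cln2 rad14 yeast was recorded.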

Test [5] is described as follows: NCI Yeast Anticancer Drug Screen. Data for the bub3 strain (AID 167). The note with it: S. cerevisiae bub3 mutant strain, hits give high values; at 50.0 µM unless noted. Summed up: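 Growth of a checkpoint-deficient yeast mutant is measured after compound exposure. Values represent inhibition relative to vehicle.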
A short description of test [6]: NCI Yeast Anticancer Drug Screen. Data for the mlh1 rad18 strain (AID 175). The note with it: S. cerevisiae mlh1 rad18 strain growth inhibition, hits give high values; at 50.0 µM unless noted. A digest of the protocol:
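Test agents were incubated with a yeast strain of defined genotype (DNA damage repair defect). Inhibition of growth was derived by comparison with vehicle-exposed cultures.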

With `O=C(CCc1ccccc1)On1nnc2ccccc2c1=O`, the growth inhibition is -19.1% in test [1]; -14.2% in test [2]; -29.8% in test [3]; 9.9% in test [4]; -14.6% in test [5]; -29.1% in test [6].

Take `N#CC(C(=O)NN)C1CCCCC1` (stereo not drawn): the growth inhibition in test [1] is -0.85%; in test [2] it was -22%; in test [3], -2.95%; in test [4] it was -0.1%; in test [5] it was -33.8%; in test [6], -11.7%.

Regarding `O=c1[nH]n(Cc2ccccc2CCl)c2ccc([N+](=O)[O-])cc12`, the growth inhibition is 24.1% in test [1]; 13.3% in test [2]; -10.8% in test [3]; 24% in test [4]; 4.1% in test [5]; 3.7% in test [6].

Take `CCCCN(C#N)CCCC`: the growth inhibition was 3% in test [1]; 1.75% in test [2]; 27.6% in test [3]; -97.3% in test [4]; -16.1% in test [5]; -32% in test [6].

`COc1ccc2cc1Oc1ccc(cc1)C[C@H]1c3cc(c(OC)cc3CCN1C)Oc1c(OC)c(OC)cc3c1[C@H](C2)N(C)CC3`: the growth inhibition in test [1] was 27.1% and 23.9%; in test [2], 12.3% and -23.1%; in test [3] it was -15.9% and 5.7%; in test [4], -26.3% and 4.5%; in test [5], -6.4% and 19.7%; in test [6] it was -31.4% and -38.9%.

Consider `O=S1(=O)c2ccccc2Nc2cc3ccccc3cc21`, for which the growth inhibition in test [1] is 6.75%; in test [2], 2.4%; in test [3], 0.85%; in test [4] it was -11.5%; in test [5] it was -2.55%; in test [6] it was 6.25%.

In the case of `O=C1OCCOCCOCCOCCOCCOC(=O)c2cccc1n2`, the growth inhibition in test [1] is 18.1%; in test [2], 12.2%; in test [3] it was 20.4%; in test [4], 18.1%; in test [5], 12.5%; in test [6], 16.1%.

Take `CC1(O)CCCC1(C)O` (stereo not drawn): the growth inhibition in test [1] is -29.1%; in test [2] it was -21.1%; in test [3] it was -19.1%; in test [4], -38.9%; in test [5], -21.7%; in test [6], -23.8%.

As for `OCC1C(CO)C2CC1C1N=NN(c3ccccc3)C21` (stereo not drawn), the growth inhibition is -4.8% in test [1]; 4.3% in test [2]; 8.25% in test [3]; -11.9% in test [4]; -0.35% in test [5]; -13.3% in test [6].

On to `Clc1cc(NCc2ccco2)ncn1`, for which the growth inhibition in test [1] is -21.8%; in test [2] it was -6.3%; in test [3], -19.5%; in test [4], -3.9%; in test [5], 0.85%; in test [6] it was -11.2%.

Regarding `Cc1c2cc[n+](C)cc2c(C)c2c1oc1ccccc12`, the growth inhibition in test [1] is 82.5% (active); in test [2], 62.1%; in test [3], 78.8% (active); in test [4], 55.9%; in test [5] it was 75.1% (active); in test [6] it was -38%.

Turning to `C/C(=N\NS(=O)(=O)c1c(C)cc(C)cc1C)c1ccc[n+]([O-])n1`, the growth inhibition in test [1] was 3.95%; in test [2] it was 0.2%; in test [3], -8.4%; in test [4], 15.1%; in test [5] it was -12.8%; in test [6], -6.7%.

Turning to `COc1ccc(/C(C)=C\C(=O)O)c(O)c1OC`, the growth inhibition in test [1] was 5.9%; in test [2], 6.85%; in test [3] it was -4.65%; in test [4], 3.55%; in test [5], 22.1%; in test [6], 7.8%.

On to `Cc1n[nH]c(=O)n1/N=C/c1ccncc1`, for which the growth inhibition was 8.45% in test [1]; 6.95% in test [2]; -6% in test [3]; -17% in test [4]; -4.35% in test [5]; 7% in test [6].

For `N#C/C(=C/c1ccccc1)c1ccccc1`, the growth inhibition was 42.5% in test [1]; 12.6% in test [2]; 24.6% in test [3]; 14.5% in test [4]; 40.9% in test [5]; 24.1% in test [6].

Take `CC1(C)OCC(C2OC3OC(C)(C)OC3C2N)O1` (stereo not drawn): the growth inhibition is 10.8% in test [1]; 10.7% in test [2]; 11.1% in test [3]; -2.95% in test [4]; 21.8% in test [5]; 5.4% in test [6].

As to `CC1(C)OC(=O)C(Cc2ccccc2)(Cc2ccccc2)C(=O)O1`, the growth inhibition was 2.2% in test [1]; -19.9% in test [2]; -11.8% in test [3]; 30.1% in test [4]; -17.1% in test [5]; -13.9% in test [6].

`CCN(CC)C(=S)Oc1ccc(OC(=S)N(CC)CC)cc1`: the growth inhibition in test [1] is 30.6%; in test [2] it was 7.1%; in test [3], -0.95%; in test [4] it was -6.75%; in test [5], -2.85%; in test [6], -7.35%.

Turning to `CCOC(=O)CSCC(C)C(=O)OC` (stereo not drawn), the growth inhibition in test [1] was -0.3%; in test [2], -0.5%; in test [3] it was -2.7%; in test [4] it was 7.2%; in test [5] it was 2.5%; in test [6], 2.25%.

Regarding `CN(C)C(Cc1cnc[nH]1)C(=O)N1CCCC1C(N)=O` (stereo not drawn), the growth inhibition in test [1] was -22.4%; in test [2] it was -45.8%; in test [3], -9.65%; in test [4], -0.8%; in test [5], -20.8%; in test [6], 5.85%.

As for `NC(=O)c1ncc(Cl)cc1Cl`, the growth inhibition was 21.1% in test [1]; 2.5% in test [2]; 14.3% in test [3]; 5.8% in test [4]; 0.55% in test [5]; 25.1% in test [6].

With `CCOC(=O)N1CCN(C(=O)CC(C)=O)CC1`, the growth inhibition in test [1] was 2.35%; in test [2] it was -32.5%; in test [3], -0.15%; in test [4] it was 19.1%; in test [5], 4.45%; in test [6], 16.6%.

Consider `N=C(N)C1CN(CC=O)C(=O)NC1=O` (stereo not drawn), for which the growth inhibition is -11.7% in test [1]; 11.1% in test [2]; -2.65% in test [3]; 24.9% in test [4]; -4.15% in test [5]; 11.8% in test [6].

Turning to `C=CCOC(=O)c1ccc(C(C)C)cc1`, the growth inhibition in test [1] was 25.1%; in test [2], 12%; in test [3], 9.5%; in test [4], 7.6%; in test [5], 8%; in test [6], 35.6%.

Take `CSc1ccc(NC(=O)c2ccc(Cl)cc2)cc1`: the growth inhibition was -13.7% in test [1]; -6.05% in test [2]; -6.45% in test [3]; -22.7% in test [4]; 5.25% in test [5]; -3.35% in test [6].

For `COC(C(=O)Nc1ccc(C)cc1)(c1ccccc1)c1ccccc1`, the growth inhibition in test [1] was 7.4%; in test [2], 7.45%; in test [3], -7.55%; in test [4] it was 0.65%; in test [5] it was 12.9%; in test [6], 23.8%.

Consider `O=P(O)(O)OP(=O)(O)O`, for which the growth inhibition in test [1] was -15.3%; in test [2], -15.1%; in test [3], -2.4%; in test [4] it was -12.1%; in test [5], -54.6%; in test [6], 25.8%.

Regarding `CCOC(=S)Nc1ccccc1[N+](=O)[O-]`, the growth inhibition is 8.05% in test [1]; -10.6% in test [2]; 0.05% in test [3]; -57.6% in test [4]; -23.6% in test [5]; -9.15% in test [6].

On to `COC(=O)c1c(C)nc(C)c(N=O)c1-c1ccccc1C(F)(F)F`, for which the growth inhibition is 6.4% in test [1]; 5.5% in test [2]; 7.45% in test [3]; 20.1% in test [4]; 12.4% in test [5]; -44.6% in test [6].

`COc1ccc(/C(C)=N/N=C\c2cc(OC)c(OC)c(OC)c2)cc1`: the growth inhibition in test [1] was 6.95%; in test [2] it was 3.15%; in test [3] it was -10.8%; in test [4] it was 14.8%; in test [5] it was 83.2% (active); in test [6], 8.2%.

`CCCCCC=C(c1cc(Cl)c(OC)c(C(N)=O)c1)c1cc(Cl)c(OC)c(C(N)=O)c1`: the growth inhibition in test [1] is -20.1%; in test [2], -9.35%; in test [3], -12.4%; in test [4] it was -92.9%; in test [5], 5.5%; in test [6], -13.9%.

For the compound `O=C1CSC(c2cc([N+](=O)[O-])ccc2Cl)N1c1nncs1` (stereo not drawn), the growth inhibition in test [1] is 22.1%; in test [2] it was 15.6%; in test [3] it was 37.2%; in test [4], 19.1%; in test [5], 21.7%; in test [6], 28.4%.

As for `Cc1c(CC#N)cc(C)c2c3c([nH]c12)-c1ccccc1CC3`, the growth inhibition in test [1] is 35.5%; in test [2], 35.2%; in test [3], 44%; in test [4], 11.8%; in test [5], 37.5%; in test [6] it was 18.9%.

As for `COC1=CC(=O)c2cc3ccc(OC)c(N)c3nc2C1=O`, the growth inhibition in test [1] was 12.8%; in test [2], -7.2%; in test [3], 5.45%; in test [4], -4.2%; in test [5], 13.3%; in test [6], -10.9%.

As to `c1ccc(C2=NN(c3ccccc3)CC2)cc1`, the growth inhibition was -8.3% in test [1]; -3.15% in test [2]; 0.4% in test [3]; 9.25% in test [4]; 9.35% in test [5]; 2.05% in test [6].

With `CN(C)c1ccccc1C(=O)N/N=C\c1ccc(-c2ccccc2)cc1`, the growth inhibition is 7.05% in test [1]; 4.95% in test [2]; 0.6% in test [3]; 12.3% in test [4]; 0.35% in test [5]; 19.6% in test [6].

`CON(C)C(=O)CNC(=O)OCC1c2ccccc2-c2ccccc21`: the growth inhibition in test [1] is 8%; in test [2], -6.05%; in test [3] it was 5.35%; in test [4] it was 2.15%; in test [5], -5%; in test [6], -29.3%.

With `NC(=O)NN(Cc1ccc2c(c1)OCO2)N=O`, the growth inhibition in test [1] is -7.25%; in test [2], -6%; in test [3] it was -5.55%; in test [4], -16.6%; in test [5], 16.2%; in test [6], 1.9%.
